Among all 38,000 compounds or so, about 1,200 (3.2%) showed an effect of 50% or more. The median lay at about -58%. This is one part of a sample in which strong results are shown more often than they occur.
Test system: Plasmodium falciparum
Assay: Calibr Malaria Delayed Death Assay SOP
Type: functional, organism-based
Design: scale not given: in the data most compounds retested in dose-response had high values
Settings: concentration 4.99e-06 (unit not given; other assays of the set use mol/L)

SMILES	Percent Effect
CCC(=O)NCC(=O)NCC1(c2c(F)cccc2F)CCCC1	72.49%
CCCc1nc(N2CCCC(C)C2)c2c(n1)c(C)nn2CC (stereo unspecified)	-54.34%
O=C(c1cnccn1)N1C[C@@H]2CC[C@H](C1)N(S(=O)(=O)c1cccnc1)C2	-81.69%
Cc1ccc(CN2CC3(CCN(C(=O)Cc4ccc(Cl)cc4)C3)C2)o1	-2.786%
O=c1cc(Cn2ccnc2)nc2n1CCCN(Cc1ccncc1)C2	-42.89%
COc1cc(N2CC[C@@H]3O[C@@H](C(=O)NCCN(C)C)C[C@@H]32)ncn1	-52.73%
CN1CCn2c(-c3cnn(C)c3)cnc2C12CCN(CC1CC1)CC2.O=C(O)C(F)(F)F.O=C(O)C(F)(F)F.O=C(O)C(F)(F)F	-83.71%
CC(C)n1ncc2c1NC(=O)CC21C(=O)Nc2c(Cl)ccc(Cl)c21 (stereo unspecified)	83.19%
O=C(CSc1ccc2c(c1)OCCO2)NS(=O)(=O)c1ccccc1Br	-14.98%
CC[C@H]1CN2CC[C@H]1C[C@@H]2CNC(=O)c1ccco1	-30.73%
CCC(C)N(Cc1c[nH]c(C)n1)Cc1ccccc1Cl (stereo unspecified)	47.84%
O=C(c1ccc(F)c(Br)c1)N1CCCN2CCCC2C1 (stereo unspecified)	22.61%
Cc1cc(N2CCC(N(C)C(=O)c3cccs3)CC2)nc(C)n1	-45.9%
COc1ccc(-c2cc(C(=O)Nc3nc[nH]n3)[nH]n2)cc1	-113.2%
CN(C)c1nc(NCCc2cnccn2)ncc1F	-28.24%
O=C(C1CCCCC1)N1CCC(c2n[nH]c3nccnc23)CC1	-76.32%
CC(Nc1ccc(F)cc1)c1nnnn1-c1ccccc1 (stereo unspecified)	-147.9%
CCN(CC1CN(Cc2ncc(C)o2)CCO1)c1cccnn1 (stereo unspecified)	-35.01%
Cc1cccc(N2CCCC3(C2)CN(c2nncs2)CCO3)c1 (stereo unspecified)	-92.55%
CC(C)CC(NC(=O)c1ccn(C)c(=O)c1)c1cccs1 (stereo unspecified)	-80.8%
CC1CCCN(C(=O)Nc2cccc(CN3CCOC3=O)c2)C1 (stereo unspecified)	-90.51%
Cc1ccc2c(c1)C1(CCNCC1)CC2NCCO.Cl.Cl (stereo unspecified)	-29.16%

SMILES	Percent Effect
Cn1ccc2c(ccn2CC(=O)Nc2ccc(Br)cc2)c1=O	-82.23%
COc1cc(CNCCn2ccnc2)cc2c1OCO2.Cl	-91.54%
Cl.Cn1cccc1C(=O)N1CCc2c(CNS(C)(=O)=O)cncc2C1	-73.02%
O=C1CC2(CCN(CCCO)CC2)CN1Cc1ccc(F)c(F)c1	-28.18%
CC(C)(C)C(=O)NCCNCc1ccc(Cl)c2cccnc12	76.99%
Cc1ccccc1N1CCN(C(=O)CC(C)C)CC1	-106.5%
Cc1ccc(CN(C)Cc2ncc(C(C)(C)C)o2)o1	-58.81%
Cc1ccnc(OC[C@]23COC[C@H]2CN(C(=O)C2=CCCCC2)C3)n1	-29.48%
Cc1ccc(C(=O)N2CC(Oc3ccccc3C)C2)s1	-70.19%
CC1CCN(C(=O)c2ccc(N(C)Cc3cnn(C)c3)nc2)CC1	-165.6%
CC(=O)Nc1c(C)noc1/C=C\c1ccc(S(=O)(=O)N2CCCC2)cc1	10.91%
CN(C)CCOCC1CN(Cc2cccs2)Cc2ccnn2C1.O=C(O)C(F)(F)F.O=C(O)C(F)(F)F.O=C(O)C(F)(F)F (stereo unspecified)	62.34%
COc1ccc(NC(=O)c2nc(C)sc2C)cn1	-37.98%
COc1ccc(C(O)CN2CC(n3cc(C)cn3)C2)cc1 (stereo unspecified)	19.27%
N#Cc1ccc(F)c(CNc2ccc(F)cc2OCCO)c1	-1.485%
O=C(C1CCOC1)N1CCN(Cc2ccncc2)c2ncccc2C1 (stereo unspecified)	-72.96%
COCCNC(=O)Cn1cc(NC(=O)c2cccc(Cl)c2Cl)cn1	-59.07%
O=C(O)C(F)(F)F.O=S(=O)(C1CC1)N1CCc2ncnc(N3CCCC3)c2CC1	-107.1%
CC(C)c1nc(CN(C)CC2CCN(CCO)CC2)no1	-37.31%
O=C(O)[C@@H]1CN(C(=O)c2ccc(F)c(F)c2)C[C@H]1c1cccc(F)c1	-108.3%
Cc1cc(C)c2nc(C)cc(C(=O)NC(C)c3nnn[nH]3)c2c1 (stereo unspecified)	-3.579%
Cc1ncc(CN2CCCC2)c2cc(C(=O)c3ccc(Br)cc3)oc12.Cl	66.17%

SMILES	Percent Effect
COc1ccccc1OCC(=O)NCC(O)(c1cccs1)C1CC1 (stereo unspecified)	-17.87%
CN1CCC(N2CCC(C(=O)N(C)C)CC2)CC1.O=C(O)C(F)(F)F.O=C(O)C(F)(F)F	-35.37%
FC(F)(F)c1ccnc(N2C[C@H]3CCN(c4cccnc4)C[C@H]3C2)n1.O=C(O)C(F)(F)F	-4.152%
Cc1nc(N(C)C)nc(C)c1NS(=O)(=O)c1ccccc1Cl	-104.4%
CCc1ccc2nc(NCCCN(CCO)CCO)cc(C)c2c1	83.32%
O=C1CC(CNc2cncc(Cl)n2)c2ccccc2N1 (stereo unspecified)	64.58%
COc1ccc(CC(=O)Nc2ccc3ncn(C)c(=O)c3c2)cc1	-105.2%
Cn1cc(C[C@H]2[C@H](O)CCN2Cc2ccc(F)cc2)cn1.O=C(O)C(F)(F)F	1.719%
CC1(C)CN(CCC(=O)NCc2cccc(Cl)c2)CC[C@]1(C)O	51.99%
COCCN1C(=O)[C@H]2CC[C@@H]1CN(S(=O)(=O)c1cccc(Cl)c1)C2	-81.8%
Cn1cc(CN2CC3(CCN(Cc4ccsc4)C3)C2)cn1	-1.772%
NC(=O)CN1CC2(CCC1=O)CCN(C(=O)c1ccccc1F)CC2	-172.5%
COCCNC(=O)NCc1cccc(-n2ccnc2)c1	-31.59%
CCS(=O)(=O)N1CCC2(CC1)CN(CC1CCOC1)c1ccccc12.O=C(O)C(F)(F)F (stereo unspecified)	19.88%
CCN(C)C[C@@H]1CN(S(=O)(=O)c2cccc(Cl)c2)C[C@@H]1CO	74.38%
O=S(=O)(N1CCCC1)N(Cc1ccccc1)CC1CCCO1 (stereo unspecified)	-64.47%
Brc1ccc(C2(NCc3noc(C4CC4)n3)CCC2)cc1	8.334%
COc1cccc(CC(=O)N2CCCSCC2CN2CCCC2)c1 (stereo unspecified)	54.27%
Cc1noc(C)c1CN1CC2(CCN(Cc3c[nH]cn3)CC2)CC1=O	-101.4%
COCCC1(CNC(=O)Nc2ccc(-n3nccn3)cc2)CCC1	-17.2%
CC(C)Nc1ncnc2c1CCN(C(=O)c1ccccc1F)CC2.O=C(O)C(F)(F)F	-96.03%
CN1CCCC1CCn1ccnc1-c1nc(-c2ccccc2)no1 (stereo unspecified)	57.38%

— ChEMBL document CHEMBL3988442, “University of Dundee, Small-Polar-MMV Screening Library” (2021)
